Legend:
Assay in all cases: log2 ratio of Biotin-Ahx-Ub-VS probe labelling (fragment/DMSO); higher = less target engagement (more negative = stronger competition), active = hit call of the paper (q ≤ 0.05, log2 ratio ≤ -1)
Conditions in all cases: compound concentration: 200 uM; treatment time: 3 h
USP42 = biological target: T1, USP42 (UniProt Q9H9J4)
T1 sequence (whole entry): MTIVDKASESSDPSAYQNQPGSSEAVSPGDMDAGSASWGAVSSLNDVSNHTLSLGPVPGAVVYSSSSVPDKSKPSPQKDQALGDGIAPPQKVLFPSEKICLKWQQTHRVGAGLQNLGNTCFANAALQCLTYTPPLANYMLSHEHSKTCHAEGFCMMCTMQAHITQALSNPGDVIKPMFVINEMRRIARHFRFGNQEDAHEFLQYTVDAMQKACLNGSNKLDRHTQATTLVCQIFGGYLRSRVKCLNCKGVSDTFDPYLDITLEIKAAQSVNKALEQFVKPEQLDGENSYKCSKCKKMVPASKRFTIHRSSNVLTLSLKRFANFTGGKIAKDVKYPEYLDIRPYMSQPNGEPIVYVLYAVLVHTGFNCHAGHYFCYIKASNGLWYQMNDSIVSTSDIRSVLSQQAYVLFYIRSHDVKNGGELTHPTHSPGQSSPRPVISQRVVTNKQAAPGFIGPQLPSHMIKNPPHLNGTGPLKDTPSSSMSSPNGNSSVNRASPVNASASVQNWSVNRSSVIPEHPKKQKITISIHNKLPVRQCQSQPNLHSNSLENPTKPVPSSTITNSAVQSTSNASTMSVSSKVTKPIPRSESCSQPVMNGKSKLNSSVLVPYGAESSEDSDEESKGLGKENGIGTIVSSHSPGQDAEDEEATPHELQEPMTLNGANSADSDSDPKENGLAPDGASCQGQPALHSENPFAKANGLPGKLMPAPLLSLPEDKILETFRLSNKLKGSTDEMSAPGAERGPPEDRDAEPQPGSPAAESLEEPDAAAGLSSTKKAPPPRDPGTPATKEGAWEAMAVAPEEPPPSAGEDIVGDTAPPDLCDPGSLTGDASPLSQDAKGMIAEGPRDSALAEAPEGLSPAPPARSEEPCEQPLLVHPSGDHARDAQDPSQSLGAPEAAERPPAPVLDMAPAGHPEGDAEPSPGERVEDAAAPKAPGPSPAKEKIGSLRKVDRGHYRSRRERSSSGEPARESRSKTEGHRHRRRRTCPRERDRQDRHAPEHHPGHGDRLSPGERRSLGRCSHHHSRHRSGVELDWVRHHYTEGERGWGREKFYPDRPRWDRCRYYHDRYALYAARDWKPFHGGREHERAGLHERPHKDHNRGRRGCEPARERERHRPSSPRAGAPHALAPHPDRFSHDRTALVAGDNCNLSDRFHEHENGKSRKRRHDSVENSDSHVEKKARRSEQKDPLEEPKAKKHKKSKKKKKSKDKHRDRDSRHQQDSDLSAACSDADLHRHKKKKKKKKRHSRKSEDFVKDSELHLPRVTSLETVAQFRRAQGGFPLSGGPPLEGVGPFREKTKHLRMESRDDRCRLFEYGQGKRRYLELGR
Outline: (§1)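 Using Biotin-Ahx-Ub-VS at 0.5 µM final for 1 h, DUBs were labelled in HEK293T lysate (495 µg per sample) that had first been treated in triplicate with fragment at 200 µM or vehicle for 3 h. NeutrAvidin enrichment, LysC and trypsin digestion and diaPASEF LC-MS/MS followed. Spectronaut label-free quantities were global-median-normalised. Values are average log2 fragment/vehicle ratios by unpaired t-test, using proteins with ≥2 unique peptides.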

USP46 = USP46 (UniProt P62068)
Outline: as §1

USP47 = biological target: T2, USP47 (UniProt Q96K76)
T2 sequence (whole entry): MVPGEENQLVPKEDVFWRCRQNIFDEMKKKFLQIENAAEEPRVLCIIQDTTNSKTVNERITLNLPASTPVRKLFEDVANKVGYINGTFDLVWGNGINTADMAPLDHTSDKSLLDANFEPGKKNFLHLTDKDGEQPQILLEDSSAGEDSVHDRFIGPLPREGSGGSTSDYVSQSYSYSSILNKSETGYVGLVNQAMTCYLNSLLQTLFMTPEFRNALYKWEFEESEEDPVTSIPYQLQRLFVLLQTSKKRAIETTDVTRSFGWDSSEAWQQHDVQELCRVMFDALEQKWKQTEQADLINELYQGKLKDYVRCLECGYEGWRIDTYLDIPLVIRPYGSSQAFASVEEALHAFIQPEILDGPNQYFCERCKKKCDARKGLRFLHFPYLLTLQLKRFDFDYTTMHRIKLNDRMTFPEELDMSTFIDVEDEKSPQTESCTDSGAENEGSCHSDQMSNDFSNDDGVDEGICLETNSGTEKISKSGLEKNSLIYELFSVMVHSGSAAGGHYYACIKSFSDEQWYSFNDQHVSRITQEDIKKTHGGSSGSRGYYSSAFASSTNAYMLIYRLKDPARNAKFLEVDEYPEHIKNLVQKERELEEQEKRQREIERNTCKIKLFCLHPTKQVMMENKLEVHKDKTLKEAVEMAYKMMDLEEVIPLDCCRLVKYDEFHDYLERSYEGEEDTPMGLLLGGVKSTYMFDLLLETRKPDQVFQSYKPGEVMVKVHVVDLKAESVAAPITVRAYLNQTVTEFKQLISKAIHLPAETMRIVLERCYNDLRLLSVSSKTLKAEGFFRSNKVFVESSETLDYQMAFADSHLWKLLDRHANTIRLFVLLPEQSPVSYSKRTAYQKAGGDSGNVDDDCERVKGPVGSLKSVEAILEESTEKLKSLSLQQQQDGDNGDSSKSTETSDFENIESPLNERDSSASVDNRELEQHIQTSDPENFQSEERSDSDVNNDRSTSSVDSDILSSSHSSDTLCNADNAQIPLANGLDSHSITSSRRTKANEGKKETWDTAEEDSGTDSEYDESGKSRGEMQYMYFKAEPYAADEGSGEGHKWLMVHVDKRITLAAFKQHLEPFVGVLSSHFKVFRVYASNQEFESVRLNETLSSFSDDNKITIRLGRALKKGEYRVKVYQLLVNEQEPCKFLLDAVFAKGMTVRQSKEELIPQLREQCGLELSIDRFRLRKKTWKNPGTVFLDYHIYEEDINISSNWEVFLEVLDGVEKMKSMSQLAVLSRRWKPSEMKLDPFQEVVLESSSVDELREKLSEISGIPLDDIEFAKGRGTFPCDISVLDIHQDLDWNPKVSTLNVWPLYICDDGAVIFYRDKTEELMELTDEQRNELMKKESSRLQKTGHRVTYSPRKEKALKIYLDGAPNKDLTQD
Outline: as §1

USP48 = biological target: T3, USP48 (UniProt Q86UV5)
T3 sequence (whole entry): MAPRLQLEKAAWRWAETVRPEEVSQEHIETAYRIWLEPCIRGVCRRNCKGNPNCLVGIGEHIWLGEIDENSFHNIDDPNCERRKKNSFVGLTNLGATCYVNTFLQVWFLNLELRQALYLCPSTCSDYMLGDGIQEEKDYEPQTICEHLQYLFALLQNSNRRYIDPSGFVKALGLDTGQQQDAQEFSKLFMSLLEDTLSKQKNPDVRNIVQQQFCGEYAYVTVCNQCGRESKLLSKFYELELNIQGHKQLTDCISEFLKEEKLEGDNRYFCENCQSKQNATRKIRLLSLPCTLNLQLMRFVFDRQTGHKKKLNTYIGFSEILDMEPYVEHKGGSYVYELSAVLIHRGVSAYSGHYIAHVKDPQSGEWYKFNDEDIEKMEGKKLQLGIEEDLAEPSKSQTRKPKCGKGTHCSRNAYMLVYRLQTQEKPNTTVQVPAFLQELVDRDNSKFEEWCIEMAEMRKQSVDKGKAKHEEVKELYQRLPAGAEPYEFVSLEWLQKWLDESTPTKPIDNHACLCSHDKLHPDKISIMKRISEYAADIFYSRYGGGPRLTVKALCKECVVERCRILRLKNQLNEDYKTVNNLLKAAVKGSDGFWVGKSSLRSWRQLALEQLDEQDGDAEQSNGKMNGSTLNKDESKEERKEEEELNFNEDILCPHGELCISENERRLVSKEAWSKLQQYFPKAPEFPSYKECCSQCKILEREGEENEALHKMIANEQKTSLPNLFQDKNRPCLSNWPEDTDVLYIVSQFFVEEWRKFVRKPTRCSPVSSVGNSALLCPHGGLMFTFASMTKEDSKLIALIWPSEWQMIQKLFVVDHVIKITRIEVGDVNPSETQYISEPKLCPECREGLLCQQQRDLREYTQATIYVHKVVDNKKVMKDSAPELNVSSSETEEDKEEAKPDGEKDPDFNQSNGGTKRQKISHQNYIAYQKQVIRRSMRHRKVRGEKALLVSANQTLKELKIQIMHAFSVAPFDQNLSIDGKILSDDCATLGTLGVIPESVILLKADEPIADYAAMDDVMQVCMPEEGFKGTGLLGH
Outline: as §1

USP5 = biological target: T4, USP5 (UniProt P45974)
T4 sequence (whole entry): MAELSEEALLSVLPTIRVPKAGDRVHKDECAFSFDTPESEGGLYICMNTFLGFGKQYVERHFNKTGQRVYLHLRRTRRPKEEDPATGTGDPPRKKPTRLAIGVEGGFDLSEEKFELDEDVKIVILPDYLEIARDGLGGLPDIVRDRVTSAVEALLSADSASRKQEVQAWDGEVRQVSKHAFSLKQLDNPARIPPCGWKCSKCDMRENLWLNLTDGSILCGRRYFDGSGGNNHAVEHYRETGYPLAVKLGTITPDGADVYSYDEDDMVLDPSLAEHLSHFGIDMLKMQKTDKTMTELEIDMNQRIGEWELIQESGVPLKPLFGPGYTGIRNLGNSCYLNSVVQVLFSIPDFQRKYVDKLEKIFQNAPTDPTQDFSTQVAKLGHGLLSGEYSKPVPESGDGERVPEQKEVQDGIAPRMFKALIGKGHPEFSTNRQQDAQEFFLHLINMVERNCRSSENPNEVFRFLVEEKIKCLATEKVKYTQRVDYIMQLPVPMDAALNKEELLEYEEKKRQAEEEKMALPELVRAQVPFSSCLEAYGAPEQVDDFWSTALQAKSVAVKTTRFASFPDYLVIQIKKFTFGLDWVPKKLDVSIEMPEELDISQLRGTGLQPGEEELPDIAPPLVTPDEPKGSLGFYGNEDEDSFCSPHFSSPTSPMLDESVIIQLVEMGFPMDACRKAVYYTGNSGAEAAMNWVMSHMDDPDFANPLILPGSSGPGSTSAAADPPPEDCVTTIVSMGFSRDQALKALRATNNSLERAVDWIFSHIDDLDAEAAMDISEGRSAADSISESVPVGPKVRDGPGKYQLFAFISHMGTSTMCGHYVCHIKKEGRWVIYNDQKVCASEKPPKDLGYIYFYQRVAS
Outline: as §1

USP54 = USP54 (UniProt Q70EL1)
Outline: as §1

USP7 = USP7 (UniProt Q93009)
Outline: as §1

USP8 = biological target: T5, USP8 (UniProt P40818)
T5 sequence (whole entry): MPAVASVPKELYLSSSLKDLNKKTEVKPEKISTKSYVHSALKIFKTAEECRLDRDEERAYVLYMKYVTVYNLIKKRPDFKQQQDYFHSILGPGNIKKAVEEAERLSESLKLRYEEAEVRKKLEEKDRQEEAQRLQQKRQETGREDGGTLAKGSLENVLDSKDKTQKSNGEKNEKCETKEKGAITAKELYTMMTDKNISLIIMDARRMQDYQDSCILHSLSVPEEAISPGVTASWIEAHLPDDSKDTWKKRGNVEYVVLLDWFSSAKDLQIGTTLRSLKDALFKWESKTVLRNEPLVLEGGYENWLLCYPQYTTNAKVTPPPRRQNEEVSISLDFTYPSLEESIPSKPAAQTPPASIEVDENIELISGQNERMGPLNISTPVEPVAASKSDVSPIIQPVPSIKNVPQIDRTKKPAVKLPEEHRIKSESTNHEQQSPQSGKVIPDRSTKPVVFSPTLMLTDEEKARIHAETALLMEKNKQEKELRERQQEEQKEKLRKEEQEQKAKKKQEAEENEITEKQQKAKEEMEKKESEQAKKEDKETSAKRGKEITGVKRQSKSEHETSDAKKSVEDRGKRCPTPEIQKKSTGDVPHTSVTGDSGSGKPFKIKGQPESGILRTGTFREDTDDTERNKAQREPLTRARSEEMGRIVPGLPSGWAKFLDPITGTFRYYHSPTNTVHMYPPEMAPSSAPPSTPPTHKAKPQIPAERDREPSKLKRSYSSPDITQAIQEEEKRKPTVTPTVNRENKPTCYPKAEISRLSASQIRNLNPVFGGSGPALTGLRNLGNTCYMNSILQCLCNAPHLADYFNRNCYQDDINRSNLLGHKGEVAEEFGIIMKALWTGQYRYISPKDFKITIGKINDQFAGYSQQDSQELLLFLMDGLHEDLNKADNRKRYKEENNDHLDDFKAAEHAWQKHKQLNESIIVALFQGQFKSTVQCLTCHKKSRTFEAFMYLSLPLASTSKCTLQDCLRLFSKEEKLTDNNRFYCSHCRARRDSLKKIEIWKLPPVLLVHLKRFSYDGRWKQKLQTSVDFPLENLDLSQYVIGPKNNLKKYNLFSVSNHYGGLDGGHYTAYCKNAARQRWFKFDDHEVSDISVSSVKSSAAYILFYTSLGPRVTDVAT
Outline: as §1

Measured: log2 ratio of Biotin-Ahx-Ub-VS probe labelling

Sequence of USP54 (Q70EL1 whole entry): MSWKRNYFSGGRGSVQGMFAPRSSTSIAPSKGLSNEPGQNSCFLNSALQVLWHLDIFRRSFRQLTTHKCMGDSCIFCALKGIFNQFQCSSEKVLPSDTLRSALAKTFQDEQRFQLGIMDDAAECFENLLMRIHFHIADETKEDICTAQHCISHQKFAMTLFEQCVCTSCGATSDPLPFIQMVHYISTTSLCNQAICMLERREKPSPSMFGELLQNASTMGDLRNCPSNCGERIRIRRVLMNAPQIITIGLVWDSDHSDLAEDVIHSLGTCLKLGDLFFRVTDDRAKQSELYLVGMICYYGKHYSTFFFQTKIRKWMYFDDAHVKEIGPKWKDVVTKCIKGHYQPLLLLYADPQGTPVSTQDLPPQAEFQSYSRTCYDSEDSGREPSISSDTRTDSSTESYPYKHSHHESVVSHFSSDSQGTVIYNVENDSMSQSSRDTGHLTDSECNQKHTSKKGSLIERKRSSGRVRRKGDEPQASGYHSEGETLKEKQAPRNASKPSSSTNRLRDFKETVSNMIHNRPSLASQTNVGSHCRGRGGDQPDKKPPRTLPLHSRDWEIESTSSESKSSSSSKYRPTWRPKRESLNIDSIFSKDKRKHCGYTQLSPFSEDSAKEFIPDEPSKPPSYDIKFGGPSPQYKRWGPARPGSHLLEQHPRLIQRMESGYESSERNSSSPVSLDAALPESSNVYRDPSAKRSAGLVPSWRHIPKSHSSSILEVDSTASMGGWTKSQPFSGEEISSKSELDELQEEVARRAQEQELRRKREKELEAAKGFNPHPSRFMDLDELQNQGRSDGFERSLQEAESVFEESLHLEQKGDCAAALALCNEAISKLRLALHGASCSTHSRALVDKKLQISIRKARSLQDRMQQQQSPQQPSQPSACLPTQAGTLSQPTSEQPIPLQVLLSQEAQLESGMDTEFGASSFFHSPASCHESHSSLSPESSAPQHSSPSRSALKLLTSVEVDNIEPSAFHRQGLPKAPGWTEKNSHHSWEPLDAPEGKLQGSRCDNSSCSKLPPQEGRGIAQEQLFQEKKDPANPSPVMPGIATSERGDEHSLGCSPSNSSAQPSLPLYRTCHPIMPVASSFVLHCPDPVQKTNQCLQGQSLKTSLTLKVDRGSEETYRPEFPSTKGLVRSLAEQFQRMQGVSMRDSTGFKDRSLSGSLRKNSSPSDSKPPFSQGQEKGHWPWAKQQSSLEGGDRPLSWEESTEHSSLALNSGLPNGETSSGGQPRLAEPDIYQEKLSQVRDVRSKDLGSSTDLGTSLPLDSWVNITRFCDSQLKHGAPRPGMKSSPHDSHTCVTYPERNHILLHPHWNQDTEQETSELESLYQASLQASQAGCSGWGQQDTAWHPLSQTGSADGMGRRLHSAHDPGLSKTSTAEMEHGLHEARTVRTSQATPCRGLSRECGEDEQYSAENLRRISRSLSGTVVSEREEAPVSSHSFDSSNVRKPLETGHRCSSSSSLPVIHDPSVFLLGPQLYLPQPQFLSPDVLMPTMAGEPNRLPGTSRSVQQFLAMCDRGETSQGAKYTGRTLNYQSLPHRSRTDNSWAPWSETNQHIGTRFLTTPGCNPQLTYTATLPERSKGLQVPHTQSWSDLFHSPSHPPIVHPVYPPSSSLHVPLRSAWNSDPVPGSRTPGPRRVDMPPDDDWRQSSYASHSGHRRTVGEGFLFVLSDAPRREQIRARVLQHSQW
Sequence of USP7 (Q93009 whole entry, looked up): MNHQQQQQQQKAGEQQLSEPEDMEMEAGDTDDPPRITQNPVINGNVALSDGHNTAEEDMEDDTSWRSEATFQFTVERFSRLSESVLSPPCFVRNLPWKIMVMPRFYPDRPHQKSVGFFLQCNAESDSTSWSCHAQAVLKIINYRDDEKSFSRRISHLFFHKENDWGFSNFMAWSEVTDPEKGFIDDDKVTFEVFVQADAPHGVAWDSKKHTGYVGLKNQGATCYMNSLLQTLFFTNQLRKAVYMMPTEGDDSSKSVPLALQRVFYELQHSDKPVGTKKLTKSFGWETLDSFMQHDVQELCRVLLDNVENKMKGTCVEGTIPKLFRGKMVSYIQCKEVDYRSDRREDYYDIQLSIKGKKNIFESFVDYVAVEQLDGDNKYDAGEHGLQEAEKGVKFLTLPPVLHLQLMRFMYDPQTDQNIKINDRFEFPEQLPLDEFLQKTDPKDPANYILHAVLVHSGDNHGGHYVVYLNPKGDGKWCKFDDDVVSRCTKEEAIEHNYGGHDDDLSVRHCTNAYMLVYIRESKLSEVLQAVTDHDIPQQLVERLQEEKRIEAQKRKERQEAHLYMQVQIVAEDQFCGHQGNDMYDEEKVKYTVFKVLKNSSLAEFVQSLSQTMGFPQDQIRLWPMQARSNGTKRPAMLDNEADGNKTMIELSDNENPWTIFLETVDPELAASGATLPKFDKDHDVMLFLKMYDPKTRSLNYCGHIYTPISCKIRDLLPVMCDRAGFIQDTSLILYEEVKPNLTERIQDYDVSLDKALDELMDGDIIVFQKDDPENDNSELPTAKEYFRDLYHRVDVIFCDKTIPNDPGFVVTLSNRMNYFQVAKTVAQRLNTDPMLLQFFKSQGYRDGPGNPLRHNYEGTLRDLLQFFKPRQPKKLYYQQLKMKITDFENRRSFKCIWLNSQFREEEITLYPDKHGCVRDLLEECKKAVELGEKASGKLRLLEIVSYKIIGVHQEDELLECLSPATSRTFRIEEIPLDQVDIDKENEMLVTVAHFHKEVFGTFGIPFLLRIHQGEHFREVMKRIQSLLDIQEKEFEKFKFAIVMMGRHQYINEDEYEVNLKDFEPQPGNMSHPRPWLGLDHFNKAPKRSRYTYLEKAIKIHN
Sequence of USP46 (P62068 whole entry): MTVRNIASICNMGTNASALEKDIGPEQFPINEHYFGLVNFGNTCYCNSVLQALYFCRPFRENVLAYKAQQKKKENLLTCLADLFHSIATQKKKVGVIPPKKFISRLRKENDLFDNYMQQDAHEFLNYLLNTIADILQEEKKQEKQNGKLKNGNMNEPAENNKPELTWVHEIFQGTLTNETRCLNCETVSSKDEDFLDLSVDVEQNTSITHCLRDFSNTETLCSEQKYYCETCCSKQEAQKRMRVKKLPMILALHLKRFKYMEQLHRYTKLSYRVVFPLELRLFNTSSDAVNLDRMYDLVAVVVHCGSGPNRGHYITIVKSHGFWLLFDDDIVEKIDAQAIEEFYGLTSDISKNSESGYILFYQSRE

NS(=O)(=O)c1ccc(Cl)c(NC(=O)CCl)c1
inactive: USP42 0.0225 | USP46 -0.123 | USP47 -0.247 | USP48 -0.536 | USP5 0.233 | USP54 -0.00214 | USP7 -0.207 | USP8 -0.125

From the supplement of paper PMC11732987, “Enantioselective OTUD7B fragment discovery through chemoproteomics screening and high-throughput optimisation” (Communications Chemistry, 2025)
